Measurements reported in PubChem BioAssay AID1159580 (chemical genetic matrix, 2015).
Hit rate of the full screen: of about 5,500 compounds, about 2,000 (36%) were called active. Not shown: some 18% with an inconclusive outcome. Rule as the data show it: active = normalized growth mostly below about 0.91 (no sharp cut-off); inconclusive = no clear call, values can overlap the other calls; inactive = mostly above about 0.92. The list shows a part of the results.

Experiment: chemical genetic growth profiling, strain panel (AID 1159580);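 also: tested at 20 µM; growth read once vehicle control cultures reached saturation at 30 °C; 1 = growth at the plate median or of vehicle wells; lower values mean less growth of the strain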
Settings: S. cerevisiae deletion strains, growth OD

Measured: normalized growth

COc1cc2c(cc1O)CC[C@@H]1[C@@H]2CC[C@]2(C)[C@@H](O)CC[C@@H]12
inactive: locus YAL040C, strain CLN3, hits give low values 1.02 | locus YCL061C, strain MRC1 (second series), hits give low values 1 | locus YDR150W, strain NUM1, hits give low values 0.964 | locus YDR363W, strain ESC2, hits give low values 1.02 | locus YER002W, strain NOP16, hits give low values 0.994 | locus YGR078C, strain PAC10, hits give low values 1 | locus YJR075W, strain HOC1, hits give low values 1.03 | locus YNL153C, strain GIM3, hits give low values 0.936 | locus YNL175C, strain NOP13, hits give low values 1.01 | locus YNL197C, strain WHI3, hits give low values 1.03 | locus YNL224C, strain SQS1, hits give low values 1.03 | locus YOR083W, strain WHI5 (second series), hits give low values 0.982 | locus YPL241C, strain CIN2, hits give low values 0.996
